The record followed here is PubChem BioAssay (NCATS).

Where “and” joins values, the source holds several entries; their conditions need not be identical. Equal values may be shown once. Results filed as inconclusive are left out. The list shows a part of the results. Calls of active or inactive are those of the source. Unless noted, calls follow the shape of the dose curve; as a rule, active = well fitted curve in the direction sought with a large enough effect; inconclusive = small, poorly fitted or top-dose-only effect, or another doubt; inactive = no such curve, though single readings can be large; an effect the other way counts as inactive or inconclusive.

The target of test [1] is Vitamin D3 receptor (Homo sapiens) (UniProt P11473). Briefly: qHTS for Inhibitors of the vitamin D receptor (VDR): Hit Validation in Primary Screen (AID 602199). Also: potency is read from the fitted curve at half-maximal effect. The settings on record: VDR-coactivator inhibition assay, qHTS confirmation. The gist of the method: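 Fluorescence polarization (Ex 620/Em 688 nm) of Alexa 647-SRC2-3 peptide with 800 nM VDR and 5 uM LG19078. Compounds at several concentrations, 2 h at room temperature.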
Chain of Vitamin D3 receptor (Homo sapiens) (P11473 whole entry, looked up, the tested form may be a part): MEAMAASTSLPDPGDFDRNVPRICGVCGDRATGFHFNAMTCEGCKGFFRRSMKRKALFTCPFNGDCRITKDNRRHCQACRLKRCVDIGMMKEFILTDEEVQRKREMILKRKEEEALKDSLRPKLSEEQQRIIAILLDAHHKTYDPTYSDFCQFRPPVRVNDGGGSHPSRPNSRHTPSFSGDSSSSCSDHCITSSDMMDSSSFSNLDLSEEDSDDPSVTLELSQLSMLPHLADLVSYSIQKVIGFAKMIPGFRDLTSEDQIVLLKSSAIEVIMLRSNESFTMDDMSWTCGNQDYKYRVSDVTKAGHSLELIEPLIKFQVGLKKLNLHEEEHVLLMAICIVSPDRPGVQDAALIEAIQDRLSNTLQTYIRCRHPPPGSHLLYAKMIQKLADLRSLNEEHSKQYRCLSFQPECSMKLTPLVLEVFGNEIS
On the technique in general: In qHTS, concentration-response curves come from the screen itself.

For test [2] the target is unchanged. Briefly: qHTS for Inhibitors of the vitamin D receptor (VDR): Hit Validation using a Fluorescein Assay (AID 602200). Also: potency is read from the fitted curve at half-maximal effect. The settings on record: VDR-coactivator binding, fluorescein fluorescence polarization. The gist of the method:
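Fluorescence polarization: 1.5 uM VDR-LBD, 5 uM LG19078 and 5 nM fluorescein-labeled SRC2-3 peptide (final) with compounds, 2 h at room temperature. Read at Ex 495/Em 520 nm; peptide-only wells served as control.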

The nature of test [3]: qHTS for Inhibitors of the vitamin D receptor (VDR): Hit Validation using a Texas Red Assay (AID 602201). Also: potency is read from the fitted curve at half-maximal effect. The settings on record: VDR coregulator binding, Texas Red fluorescence polarization; agonist-bound VDR ligand-binding domain. The procedure, abridged:
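Fluorescence polarization with 1.5 uM VDR-LBD, LG19078 and 7 nM Texas Red (final). After 2 hours at ambient temperature, read at Ex 595 nm/Em 615 nm.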

The target of test [4] is Vitamin D3 receptor (Homo sapiens) (UniProt P11473). Briefly: qHTS for Inhibitors of the vitamin D receptor (VDR): Hit Validation using a Beta-Lactamase Assay (AID 602202). Also: potency is read from the fitted curve at half-maximal effect. The procedure, abridged:
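Stably transfected HEK293 cells expressing VDR-GAL4 DNA-binding domain fusion with UAS-driven beta-lactamase reporter, activated by agonist LG190178; compounds incubated 18 h, then FRET beta-lactam substrate 2 h; cleaved substrate read at 447 nm emission.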

For test [5], the target named is Cytochrome P450 2C9 (Homo sapiens) (UniProt P11712). The test can be described thus: Cytochrome P450 family 2 subfamily C member 9 (CYP2C9) small molecule antagonists: luciferase biochemical (cell-free) qHTS assay (AID 1645842; active = well fitted curve in the direction sought with a large enough effect in the repeat runs; an effect the other way counts as inactive or inconclusive; also: potency is read from the fitted curve at half-maximal effect; nearly all actives have a fitted effect of over 55% in size). The gist of the method:
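Luminescence, after 20 min with luciferin detection reagent, reflected CYP2C9 turnover during a 1 h NADPH-driven reaction at 37C. Enzyme-substrate mix contained 0.4% bovine serum albumin and was preincubated with compound 10 min at room temperature.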

Test [6] is described as follows: Confirmation and Secondary Assay for Modulators of Hemoglobin Beta Chain Splicing at IVS2 654 locus (AID 910).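 Also: HeLa cells stably carrying EGFP split by mutant beta-globin IVS2-654 intron; % of control where 0% means no effect.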 The procedure, abridged: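 HeLa cells stably expressing EGFP interrupted by β-globin IVS2-654 intron, seeded overnight in Opti-MEM/2% FCS, then treated 2 days at 37 °C. Restored splicing read as total peak GFP intensity per well by laser scanning cytometry (488 nm excitation, 500–520 nm emission); 500 nM antisense PNA as control.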

A short description of test [7]: Confirmation and Secondary Assay for Modulators of Hemoglobin Beta Chain Splicing at IVS2 705 locus (AID 930).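 Also: HeLa cells stably expressing the EGFP-705 splicing reporter; GFP fluorescence per well restored by corrected splicing of the IVS2-705 intron in EGFP; % of control where 0% means no effect.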 The gist of the method:
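Read-out: total peak GFP fluorescence per well (488 nm excitation, 500-520 nm emission) by laser-scanning cytometry. Cells: HeLa EGFP-705 splicing reporter, 2 days compound exposure in Optimem/2% FCS.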

Test [8] in a line: qHTS Assay for Lipid Storage Modulators (AID 1519; calls by dose curve). Particulars: Drosophila S3 cells, BODIPY lipid droplet/cell ratio, laser cytometry, cells loaded with oleic acid. The gist of the method: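 Cells seeded at 5,000 per well were treated with compounds over a concentration series and loaded with oleic acid (400 uM, as added). Lipid droplet fluorescence (488 nm excitation, 500-530 nm channel) was read by laser-scanning cytometry and normalized to 20 uM Triacsin C.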

Test [9] addresses Ubiquitin carboxyl-terminal hydrolase 1 (Homo sapiens) (UniProt O94782). The test can be described thus: Inhibitors of USP1/UAF1: Pilot qHTS (AID 504865).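 Also: rhodamine fluorescence freed from ubiquitin-rhodamine substrate followed over time; top concentration of the series differs between compounds; % is scaled to controls: 0 for no effect and ±100 for the full control effect; nearly all actives have a fitted effect of over 35% in size.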 The procedure, abridged: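 USP1/UAF1 complex at 1 nM preincubated 15 min at room temperature with compound, then Ub-Rho substrate added at 150 nM final. Fluorescence (480/540 nm) read kinetically in 50 mM HEPES pH 7.8, 0.5 mM EDTA, 1 mM TCEP, 0.1 mg/ml BSA, 0.01% Tween-20.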

For test [10], the target named is Lysosomal acid glucosylceramidase (Homo sapiens) (UniProt P04062). The test can be described thus: Glucocerebrosidase-p2 (AID 348; in the data active = potency below about 10 µM; also: potency is read from the fitted curve at half-maximal effect). Particulars: purified GBA, blue fluorogenic substrate, 40 min. The gist of the method: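 Compounds titrated from 0.6 nM upwards against 0.2 nM enzyme in pH 5.9 citric acid/KH2PO4, taurocholate, tween-20; blue fluorogenic substrate 80 uM, 40 min room temperature, stopped and read Ex 365/Em 440 for AC50.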
Chain of Lysosomal acid glucosylceramidase (Homo sapiens) (P04062 whole entry, looked up): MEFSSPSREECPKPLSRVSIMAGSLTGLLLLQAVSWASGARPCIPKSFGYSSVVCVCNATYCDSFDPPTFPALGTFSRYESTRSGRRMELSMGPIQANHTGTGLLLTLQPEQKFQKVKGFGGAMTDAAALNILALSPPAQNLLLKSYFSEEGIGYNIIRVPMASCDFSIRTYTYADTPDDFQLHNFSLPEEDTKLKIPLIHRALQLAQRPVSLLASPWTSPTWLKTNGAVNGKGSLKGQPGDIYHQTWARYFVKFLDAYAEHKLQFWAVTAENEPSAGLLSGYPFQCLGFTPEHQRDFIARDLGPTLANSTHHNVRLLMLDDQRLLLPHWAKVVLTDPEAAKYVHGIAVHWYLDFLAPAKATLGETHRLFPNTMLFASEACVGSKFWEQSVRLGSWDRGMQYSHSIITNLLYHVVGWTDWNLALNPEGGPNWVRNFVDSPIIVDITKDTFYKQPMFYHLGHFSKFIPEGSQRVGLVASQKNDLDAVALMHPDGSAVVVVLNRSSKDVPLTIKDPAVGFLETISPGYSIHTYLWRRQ

Test [11] in a line: AP1 Signaling Pathway (AID 357; active = well fitted curve in either direction with a large enough effect, not every such curve was filed as active; also: % is scaled to controls: 0 for no effect and ±100 for the full control effect). Particulars: ME-180 AP-1-bla reporter, EGF-induced, beta-lactamase ratio, 5 h; at 7.69 µM (top of the series) unless noted. The gist of the method:
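AP-1-bla ME-180 cells with beta-lactamase reporter under AP-1 response element, stimulated with EC50 EGF; compounds titrated, 5 hours at 37 degrees Celsius. CCF4 read at 460/530 nm ratio; positive and negative modulators judged by AC50.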

Test [12] addresses Cytochrome P450 1A2 (Homo sapiens) (UniProt P05177). The test can be described thus: p450-cyp1a2 (AID 410; calls by dose curve; also: potency is read from the fitted curve at half-maximal effect). The procedure, abridged:
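20nM CYP1A2 with 100uM Luciferin-ME (at Km) in 100mM KPO4; compound preincubated 10 min, NADPH regeneration added, 60 min at room temperature. Luciferin quantified by luminescence after detection reagent; normalized to 57 uM furafylline.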

Test [13] in a line: NFAT Signaling Pathway (AID 444; active = well fitted curve in either direction with a large enough effect, not every such curve was filed as active;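 also: carbachol stimulus at about its EC50 of 1 µM final; % is scaled to controls: 0 for no effect and ±100 for the full control effect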). The settings on record: Jurkat NFAT-bla M1, carbachol, beta-lactamase ratio, 5 h; at 7.69 µM (top of the series) unless noted. The gist of the method:
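Jurkat cells with NFAT-driven β-lactamase reporter and co-expressed M1 receptor, stimulated with carbachol (final 1 uM, ~EC50), compound titration, 5 h at 37 °C. CCF4 loaded 1 h at RT; 460/530 nm ratio gave %activity and AC50.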

The nature of test [14]: Stat Signaling Pathway (AID 446; active = well fitted curve in either direction with a large enough effect, not every such curve was filed as active;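 also: ME-180 cervical cancer cells given 40 pM IL-6 alongside compound; SIE-controlled beta-lactamase reporter measured as 460/530 nm FRET emission ratio; % is scaled to controls: 0 for no effect and ±100 for the full control effect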). Particulars: ME-180 (cervical carcinoma) SIE beta-lactamase reporter, IL-6 stimulated, 5 h; at 7.69 µM (top of the series) unless noted. The gist of the method: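 IL-6/STAT signaling read in ME-180 cells via an SIE beta-lactamase reporter. Stimulus was 40 pM IL-6 (its AC50) for 5 hrs, so both activation and inhibition register.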
In test [15] the target is Glucocorticoid receptor (Homo sapiens) (UniProt P04150). Briefly: GR-GFP Redistribution (AID 450;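 active = compounds whose dose series gives a full or clear partial fitted curve of increased nuclear translocation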; also: potency is read from the fitted curve at half-maximal effect). Particulars: U2OS GR-GFP nuclear translocation, laser cytometry, 2 h.
Chain of Glucocorticoid receptor (Homo sapiens) (P04150 whole entry, looked up): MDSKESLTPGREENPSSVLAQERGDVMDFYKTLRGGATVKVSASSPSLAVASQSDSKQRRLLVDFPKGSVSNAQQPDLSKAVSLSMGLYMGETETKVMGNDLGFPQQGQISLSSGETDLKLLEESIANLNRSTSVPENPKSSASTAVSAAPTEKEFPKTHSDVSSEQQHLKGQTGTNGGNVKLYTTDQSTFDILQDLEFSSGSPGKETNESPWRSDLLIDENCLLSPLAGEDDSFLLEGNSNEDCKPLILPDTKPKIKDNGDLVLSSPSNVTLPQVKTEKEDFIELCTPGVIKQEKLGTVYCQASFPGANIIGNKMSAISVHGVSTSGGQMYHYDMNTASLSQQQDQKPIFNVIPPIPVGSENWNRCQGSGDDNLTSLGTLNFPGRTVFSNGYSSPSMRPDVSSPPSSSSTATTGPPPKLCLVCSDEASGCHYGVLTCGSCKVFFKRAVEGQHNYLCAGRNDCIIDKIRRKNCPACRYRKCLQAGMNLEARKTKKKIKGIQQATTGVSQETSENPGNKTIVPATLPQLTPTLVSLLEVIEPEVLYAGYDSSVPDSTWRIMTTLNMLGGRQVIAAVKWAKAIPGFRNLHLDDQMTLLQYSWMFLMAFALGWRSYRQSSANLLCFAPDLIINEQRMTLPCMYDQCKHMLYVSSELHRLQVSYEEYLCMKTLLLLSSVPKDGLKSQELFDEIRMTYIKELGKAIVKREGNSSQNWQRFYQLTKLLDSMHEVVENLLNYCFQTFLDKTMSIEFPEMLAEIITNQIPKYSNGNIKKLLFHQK
Test [16] shares this target. The test can be described thus: GR-EFC Redistribution (AID 451; calls by dose curve; also: potency is read from the fitted curve at half-maximal effect). Particulars: CHO-K1 GR-EFC translocation, beta-gal luminescence, 2 h. The procedure, abridged:
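CHO-K1 cells expressing nuclear EA and GR-ED fragments of b-gal; compounds titrated up to 46 uM final, 2 h at 37 C. GR nuclear translocation read as complemented b-gal luminescence after 1 h RT detection.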

The target of test [17] is Mitogen-activated protein kinase 10 (Mus musculus) (UniProt Q61831). Briefly: JNK3 AlphaScreen Assay (AID 530; active = well fitted curve in either direction with a large enough effect, not every such curve was filed as active;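 also: kinase came from lysate of stimulated human HepG2 cells; signal reports phosphorylation of biotinylated GST-cJun 1-79 at Ser73 with 10 µM ATP; % is scaled to controls: 0 for no effect and ±100 for the full control effect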). The gist of the method: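 Pre-activated (IL-1β/TNFα) JNK3 in HepG2 lysates phosphorylates biotin-GST-cJun(1-79), 10 uM ATP; anti-phospho-cJun(Ser73) AlphaScreen read at room temperature, pH 7.6 Tris buffer. Compounds pre-incubated 15 min as titrations.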
A general note: In Alpha technology, singlet oxygen from a donor bead excites a nearby acceptor bead.

Test [18] has as its target 3',5'-cyclic-AMP phosphodiesterase 4B (Homo sapiens) (UniProt Q07343). Briefly: qHTS Assay for Inhibitors of PDE-IV (AID 607; active = well fitted activation curve with a large enough effect in the main read-out, with a control signal flat, not every such curve was filed as active; also: % of control where 0% means no effect). The gist of the method: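 Live HEK293 cells with a modified cyclic nucleotide-gated (CNG) channel report intracellular cAMP via membrane-potential dye fluorescence (ex 535/em 590 nm). Endogenous PDE-IV was targeted. Compounds were tested at up to 22.9 uM final; RO 20-1724 100 uM served as control.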

Test [19] has as its target Cytochrome P450 3A4 (Homo sapiens) (UniProt P08684). The test can be described thus: qHTS Assay for Activators of Cytochrome P450 3A4 (AID 885). Also: nearly all actives have a fitted effect of over 65% in size. The procedure, abridged:
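Quantitative HTS format: compounds preincubated with 20nM human CYP3A4 and Luciferin-PPXE substrate at KM, reaction started by NADPH regeneration, stopped after 60 min, luciferase luminescence read 20 min later.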

Test [20] addresses Dual specificity protein kinase CLK4 (Homo sapiens) (UniProt Q9HAZ1). Briefly: qHTS Assay for Inhibitors of CDC-like Kinase 4 (Kinase-Glo Assay) (AID 1770). Also: % is scaled to controls: 0 for no effect and ±100 for the full control effect; nearly all actives have a fitted effect of over 65% in size. The procedure, abridged: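 25 nM Clk4 with 100 uM RS repeat peptide and 1 uM ATP (final) in Tris pH7.5, 10 mM MgCl2, 4.5 h at room temperature. Remaining ATP measured by Kinase-Glo luciferase luminescence.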
Test [21] shares this target. Briefly: qHTS Assay for Inhibitors of CDC-like Kinase 4 (ADP-Glo Assay) (AID 1771). Also: % is scaled to controls: 0 for no effect and ±100 for the full control effect; nearly all actives have a fitted effect of over 70% in size. The procedure, abridged:
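25 nM Clk4 with 100 uM RS repeat peptide and 1 uM ATP (final) in buffer with 2 mM MgCl2, 0.5 mM EGTA, 2.5 mM DTT, 0.01% Triton X-100; 1 h at room temperature; ADP-Glo luminescence for ADP formed.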

Test [22] shares this target. Briefly: qHTS Assay for Inhibitors of CDC-like Kinase 4 (ADP-FP Assay) (AID 1795).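 Also: recombinant human CLK4 phosphorylating RS repeat peptide at 1 µM ATP; % is scaled to controls: 0 for no effect and ±100 for the full control effect; nearly all actives have a fitted effect of over 60% in size.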 The procedure, abridged: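 Recombinant Clk4 (6.25 nM) phosphorylated 100 uM RS repeat peptide with 1 uM ATP in 25 mM Tris pH 7.5, 10 mM MgCl2, 0.5 mM EGTA, 2.5 mM DTT, 0.01% Triton X-100 for 1 h. ADP was detected by Transcreener ADP2 competitive fluorescence polarization after 30 min at room temperature.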

Test [23] deals with Cytochrome P450 3A4 (Homo sapiens) (UniProt P08684). The test can be described thus: qHTS Assay for Inhibitors and Substrates of Cytochrome P450 3A4 (AID 884). Also: potency is read from the fitted curve at half-maximal effect; nearly all actives have a fitted effect of over 50% in size. The gist of the method:
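20 nM human CYP3A4 with 25 uM Luciferin-PPXE (at KM) in 200 mM KPO4, preincubated 10 min with compound; NADPH regeneration started a 60 min RT reaction. Luciferin detected by luminescence, normalized to 57 uM ketoconazole as full inhibition.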

Chain of Ubiquitin carboxyl-terminal hydrolase 1 (Homo sapiens) (O94782 whole entry, looked up): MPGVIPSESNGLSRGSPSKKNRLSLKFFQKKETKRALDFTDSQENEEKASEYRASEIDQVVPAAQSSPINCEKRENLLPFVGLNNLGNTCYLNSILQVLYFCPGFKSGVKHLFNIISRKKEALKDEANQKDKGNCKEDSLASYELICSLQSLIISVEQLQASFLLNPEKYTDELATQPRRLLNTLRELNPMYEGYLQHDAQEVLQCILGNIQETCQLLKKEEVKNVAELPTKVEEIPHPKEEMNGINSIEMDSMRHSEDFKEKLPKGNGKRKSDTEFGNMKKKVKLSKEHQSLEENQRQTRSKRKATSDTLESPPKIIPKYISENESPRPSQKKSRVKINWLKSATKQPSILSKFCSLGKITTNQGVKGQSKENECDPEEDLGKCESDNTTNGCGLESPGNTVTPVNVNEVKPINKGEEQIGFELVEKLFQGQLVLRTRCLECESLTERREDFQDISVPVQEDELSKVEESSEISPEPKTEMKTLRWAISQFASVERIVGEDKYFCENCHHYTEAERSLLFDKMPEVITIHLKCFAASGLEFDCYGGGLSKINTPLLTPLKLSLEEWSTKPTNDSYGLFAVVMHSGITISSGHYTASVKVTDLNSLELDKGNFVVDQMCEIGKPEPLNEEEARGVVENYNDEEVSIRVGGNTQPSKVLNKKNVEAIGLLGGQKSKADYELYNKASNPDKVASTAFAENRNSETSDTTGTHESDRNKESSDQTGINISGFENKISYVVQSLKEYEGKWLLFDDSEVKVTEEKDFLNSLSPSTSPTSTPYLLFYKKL
Chain of Cytochrome P450 3A4 (Homo sapiens) (P08684 whole entry, looked up): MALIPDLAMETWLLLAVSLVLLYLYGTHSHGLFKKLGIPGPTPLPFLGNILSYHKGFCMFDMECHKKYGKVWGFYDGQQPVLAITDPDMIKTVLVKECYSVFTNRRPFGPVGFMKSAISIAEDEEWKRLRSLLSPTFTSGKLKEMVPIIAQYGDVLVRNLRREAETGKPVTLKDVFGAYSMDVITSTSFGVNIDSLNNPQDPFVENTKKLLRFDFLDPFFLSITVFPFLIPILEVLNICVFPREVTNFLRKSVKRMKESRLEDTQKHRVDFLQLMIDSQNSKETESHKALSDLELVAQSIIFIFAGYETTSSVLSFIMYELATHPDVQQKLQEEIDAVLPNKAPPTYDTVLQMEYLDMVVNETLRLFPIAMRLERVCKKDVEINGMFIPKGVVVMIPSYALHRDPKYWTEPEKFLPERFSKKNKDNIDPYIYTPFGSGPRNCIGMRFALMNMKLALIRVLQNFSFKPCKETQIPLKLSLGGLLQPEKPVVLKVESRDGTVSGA
Chain of Dual specificity protein kinase CLK4 (Homo sapiens) (Q9HAZ1 whole entry, looked up): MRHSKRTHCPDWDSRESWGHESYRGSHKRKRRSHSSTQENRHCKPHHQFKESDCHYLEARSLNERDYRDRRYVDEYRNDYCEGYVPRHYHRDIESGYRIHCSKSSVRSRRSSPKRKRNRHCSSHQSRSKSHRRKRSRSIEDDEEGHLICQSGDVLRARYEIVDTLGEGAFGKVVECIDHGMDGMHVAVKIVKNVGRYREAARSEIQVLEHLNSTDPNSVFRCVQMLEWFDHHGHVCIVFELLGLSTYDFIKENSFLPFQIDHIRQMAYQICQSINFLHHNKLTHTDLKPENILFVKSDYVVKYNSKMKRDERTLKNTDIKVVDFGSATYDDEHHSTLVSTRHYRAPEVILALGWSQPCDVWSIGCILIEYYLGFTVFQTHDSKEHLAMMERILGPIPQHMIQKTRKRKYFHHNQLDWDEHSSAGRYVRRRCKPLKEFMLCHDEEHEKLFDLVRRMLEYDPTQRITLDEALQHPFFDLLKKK
Chain of Cytochrome P450 1A2 (Homo sapiens) (P05177 whole entry, looked up): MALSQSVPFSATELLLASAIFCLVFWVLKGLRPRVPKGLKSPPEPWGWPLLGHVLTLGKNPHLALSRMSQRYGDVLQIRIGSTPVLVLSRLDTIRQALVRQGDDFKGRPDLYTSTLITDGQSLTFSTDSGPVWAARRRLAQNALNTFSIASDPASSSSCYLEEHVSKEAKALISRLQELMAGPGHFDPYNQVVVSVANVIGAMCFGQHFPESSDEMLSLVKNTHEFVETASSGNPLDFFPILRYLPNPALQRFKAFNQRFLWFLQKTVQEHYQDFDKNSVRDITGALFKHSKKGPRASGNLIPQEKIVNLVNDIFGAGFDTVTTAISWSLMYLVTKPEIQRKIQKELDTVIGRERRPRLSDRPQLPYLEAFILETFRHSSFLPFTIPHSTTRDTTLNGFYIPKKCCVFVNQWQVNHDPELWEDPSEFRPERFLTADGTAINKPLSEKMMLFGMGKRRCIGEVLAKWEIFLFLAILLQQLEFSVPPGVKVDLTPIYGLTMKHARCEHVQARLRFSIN
Chain of 3',5'-cyclic-AMP phosphodiesterase 4B (Homo sapiens) (Q07343 whole entry, looked up): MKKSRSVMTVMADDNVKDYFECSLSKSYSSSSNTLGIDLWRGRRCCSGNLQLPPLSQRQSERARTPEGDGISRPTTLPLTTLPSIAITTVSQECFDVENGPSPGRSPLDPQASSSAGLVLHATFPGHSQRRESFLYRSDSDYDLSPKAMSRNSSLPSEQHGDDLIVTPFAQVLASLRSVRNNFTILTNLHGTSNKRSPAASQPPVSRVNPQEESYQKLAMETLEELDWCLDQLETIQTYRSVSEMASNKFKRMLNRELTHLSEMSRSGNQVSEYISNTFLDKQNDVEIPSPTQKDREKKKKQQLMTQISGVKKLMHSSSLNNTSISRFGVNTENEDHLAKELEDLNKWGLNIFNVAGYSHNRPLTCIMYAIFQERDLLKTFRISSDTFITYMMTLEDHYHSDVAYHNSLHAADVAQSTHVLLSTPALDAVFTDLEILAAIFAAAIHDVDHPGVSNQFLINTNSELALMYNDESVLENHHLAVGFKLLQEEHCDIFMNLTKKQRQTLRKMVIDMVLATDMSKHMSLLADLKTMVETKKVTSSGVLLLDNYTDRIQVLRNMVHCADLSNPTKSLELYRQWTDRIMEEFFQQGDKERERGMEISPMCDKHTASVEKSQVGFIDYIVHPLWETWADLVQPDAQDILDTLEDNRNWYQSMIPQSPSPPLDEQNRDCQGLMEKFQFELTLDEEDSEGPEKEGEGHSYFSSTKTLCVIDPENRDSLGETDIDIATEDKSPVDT

Turning to `CCOc1ccc(NC(=O)c2c(NC(=O)Cc3ccccc3)sc3c2CCC(C)C3)cc1` (centres undefined), the figures for the Potency in test [1], in test [2] and in test [3] were 5.62 µM (active), 8.91 µM (active) and 3.55 µM (active), respectively. Besides, the Potency result in test [4] is “inactive”.

As for `Cc1nnc(SCC(=O)NCc2ccccc2Cl)c2nn(-c3ccccc3)c(C)c12`, the Potency in test [5] was 3.01 µM (active).

As for `COc1ccccc1-c1cc(C(F)(F)F)nc(S(=O)(=O)CCCC(=O)Nc2ccc(F)cc2F)n1`, the Potency in [1] was 4.47 µM (active); in [2], 8.91 µM (active); in test [4], 18.4 µM (active).

As to `C1CCN2C[C@H]3C[C@H](CN4CCCCC34)C2C1` (some centres undefined), the Potency result in test [6] and in test [9] was “inactive” throughout. Besides, the call in [7] was inactive. In addition, in test [8] (at 57.5 µM (top of the series)), the activity change, negative = inhibition is 2.4% (inactive) and 4.93% (inactive). Moreover, the max response is 17.1% and 11% in test [8] (measured here: cell count channel max response); 19.7% and 18.8% in [8] (measured here: lipid channel max response).

For `CN1CCN(c2ncc3nc(-c4cn(C)c5ccccc45)c(=O)n(C)c3n2)CC1`, the Potency was > 11.4 µM (inactive) in test [10], 31.6 µM (active) in [12], > 9.22 µM (inactive) in [15] and > 46 µM (inactive) in [16]. Further, the values for the activity change, negative = inhibition in test [11] and in [13] were -20.2% (inactive) and 11.3% (inactive), respectively. Moreover, in test [14], the activity, negative = inhibition is 12.5% (inactive). Further, the Potency entry in test [17], in test [18], in test [19], in test [20], in test [21] and in test [22] was “inactive” in each case. The Potency entry in test [9] is “inactive”.

Turning to `Cc1ccccc1-c1nc(-n2ccnc2)c2ccccc2n1`, the Potency in [10] is > 11.4 µM (inactive); in test [12], 0.316 µM (active); in test [15], > 46 µM (inactive); in test [16], > 46 µM (inactive); in test [23], 398 nM (active). The activity change, negative = inhibition was -12.3% (inactive) in [11] and -10.1% (inactive) in [13]. Besides, the activity, negative = inhibition in test [14] was 0.874% (inactive). The Potency entry in test [17] and in test [19] was “inactive” throughout. Further, the call in test [7] was inactive.
